Reference: PubChem BioAssay AID590 (National Center for Advancing Translational Sciences (NCATS), 2007)
Among all 59,000 compounds or so, about 6,500 (11%) were called active. Inconclusive results (about 15%) are left out. Rule as the data show it: active = max dye-equivalent concentration above about 10 nM; inconclusive = mostly about 1.1 nM to 9.6 nM; inactive = weaker than that. This excerpt belongs to a sample that is enriched for actives.

Test: qHTS Assay for Spectroscopic Profiling in A350 Spectral Region
Conditions: Compound autofluorescence, 340/450 nm, Alexa 350 dye-equivalents; hits give high values

Structure (SMILES)	max dye-equivalent concentration
CCC(=O)Nc1ccc(C(=O)Nc2ccc3c(c2)C(=O)N(CC2CCCO2)C3=O)cc1 (stereo not given)	150 nM (active)
Cc1ccc(S(=O)(=O)NC(=O)NN2C[C@H]3CCC[C@@H]3C2)cc1	inactive
Nc1ccc(SCCN2C(=O)c3ccccc3C2=O)cc1	inactive
COc1ccc(NC(=O)c2c(C)oc3c2CCCC3)cc1	inactive
Cc1ccc(C2(c3ccc(C)cc3)NC(=O)N(Cc3c(C)noc3C)C2=O)cc1	inactive
CCn1c2c(c3ccc(OC)cc31)CCCC2=O	11 nM (active)
O=C(CCn1c(=S)[nH]c2ccccc2c1=O)NCCCN1CCCC1=O	inactive
CC(C)N1C(=O)C2C(C(=O)NC3CCCCC3)C3C=CC2(O3)C1C(=O)NC1CCCC1 (stereo not given)	inactive
CC(C)CSC[C@@H]1O[C@H](n2cnc3c(N)nccc32)[C@H](O)[C@@H]1O	inactive
COc1ccc(CSc2nc(N3CCOCC3)c3c(c2C#N)CC(C)(C)OC3)cc1	34 nM (active)
COC(=O)c1c(NC(=O)c2cccs2)sc2c1CCCC2	65 nM (active)
O=C(c1csnn1)N1CCC[C@@]2(CCN(c3cccc(-c4ccccc4)c3)C2)C1	inactive
O=C(Cn1ccc(=O)[nH]c1=O)Nc1ccc(C(=O)O)c(O)c1	inactive
COc1ccc(-c2csc(N3CCN(Cc4ccc5c(c4)OCO5)CC3)n2)cc1	inactive
O=C(Nc1c(Cl)cccc1Cl)C1CCC1	inactive
O=C(CCC(=O)N1CCN(S(=O)(=O)c2ccccc2)CC1)NC1CCCc2ccccc21 (stereo not given)	inactive
O=S(=O)(c1ccccc1)N(CC(O)CN1CCCCC1)c1ccccc1 (stereo not given)	inactive
CCC(C)NC(=O)C1CCC(=O)N1Cc1ccc(C)cc1 (stereo not given)	inactive
COc1ccc(C[C@H](N)C(=O)N[C@@H]2[C@H](O)[C@H](n3cnc4c(N(C)C)ncnc43)O[C@@H]2CO)cc1	inactive
COCCn1c(=O)c(-c2cccs2)nc2cnc(N3CCN(C)CC3)nc21	17 nM (active)
CC(=O)N(CN1C(=O)C2CC=CCC2C1=O)c1cccc(Cl)c1 (stereo not given)	inactive
NC(=O)C1(N2CCCCC2)CCN(C(=O)c2ccc(C#Cc3ccccc3)o2)CC1	inactive
COc1ccc(CNC(=O)c2cc3c(=O)n4ccccc4nc3n(CC3CCCO3)c2=N)cc1 (stereo not given)	290 nM (active)
CCC(=O)N(Cc1cc2cc(OC)ccc2[nH]c1=O)c1ccccc1C	170 nM (active)
Cc1cc2c(cc1C)NC1=C(N2)O[C@H](c2c[nH]c3ccc(COc4ccccc4)cc23)C1=O	inactive
O=c1[nH][nH]c(=O)c2cc(N3CCCC3)ccc12	47 nM (active)
CCOc1ccccc1C1C(C(=O)OC)=CN(C)C=C1C(=O)OC	13000 nM (active)

Structure (SMILES)	max dye-equivalent concentration
COc1ccc(-c2nnn(CC(=O)N(CCO)C(C(=O)NC3CCCC3)c3ccc(F)cc3)n2)cc1 (stereo not given)	inactive
Cn1c(CCN2CCCCCC2)nc2cc(NC(=O)Nc3ccccc3)ccc21	inactive
CC(C)CCNc1nc(N2CCCC2)c2c(c1C#N)CCN(C)C2	33 nM (active)
COc1ccccc1NC(=O)CSc1nnc(Cn2nnc(-c3ccccc3)n2)n1-c1ccccc1	inactive
c1ccc2c(CNn3cnnc3)cccc2c1	inactive
O=C(O)[C@@H]1[C@@H](C(=O)O)[C@]23C[C@@]2(C(=O)O)[C@]2(C(=O)O)CCC3=C3CCCC312	inactive
CCOc1c(N2CCCCC2)c(=O)c1=O	inactive
O=C(c1cccc2ccccc12)N1CCN(c2ccccc2F)CC1	inactive
CCOC(=O)c1cc2n(c1C)-c1ccccc1C2=O	inactive
CCCc1nnc(NC(=O)CN2C(=O)c3ccccc3S2(=O)=O)s1	inactive
COc1cc(-c2nnc(Cn3cc(C(F)(F)F)ccc3=O)o2)cc(OC)c1OC	inactive
CCN(Cc1ccncc1)C(=O)[C@@H](CO)c1ccccc1	inactive
COc1ccccc1CNc1nc(-c2c(C)noc2C)nc2ccccc12	inactive
CS(=O)(=O)N1CCC2(CCN(c3ccncc3)CC2)CC1	inactive
O=S(=O)(c1ccccc1)N1CCC2(CC1)CN(Cc1nccs1)C2	inactive
O=C1c2ccccc2C(=O)N1CCCSc1ccccc1	inactive
COCCNC(=O)c1snc2ccc(Cl)cc12	46 nM (active)
O=C(CSc1nc(-c2ccco2)cc(C(F)(F)F)n1)N1CCc2ccccc2C1	inactive
COc1ccc(S(=O)(=O)N2CCCC2)c(C)c1C	inactive
COc1ccc(S(=O)(=O)N2CCCCC2)cc1Br	inactive
CCCN(CCC)CCNC(=O)c1cc2c(C)nc3ccccc3c2o1	18 nM (active)
CC(=O)c1c(C)n(-c2ccc(N(C)C)cc2)c2ccc(OCC(N)=O)cc12	inactive
Cc1ccc(C)n1-c1ccncc1	inactive
O=C(CCOc1ccccc1)NCc1ccccc1	inactive
Cn1c(=O)cc(OCCCC(=O)N2CCN(c3ccccn3)CC2)c2ccccc21	inactive
CCNc1ncc2nc(CCc3ccccc3)c(=O)n(-c3ccc(OC)cc3)c2n1	15 nM (active)
Cc1ccc(OCC(=O)Nc2ccc(-c3nc4ncccc4o3)cc2)cc1	25 nM (active)

Structure (SMILES)	max dye-equivalent concentration
CCCCN(CC)CCCNC(=O)CS(=O)(=O)Cc1nc(-c2cccc(OC)c2)oc1C	inactive
O=C(Nc1ccccc1F)C1C2C=CC3(O2)C1C(=O)N(c1cccnc1)C3C(=O)NC1CCCCC1 (stereo not given)	inactive
Cc1ccc(SCCN2C(=O)NC(C)(C)C2=O)cc1	inactive
Cc1ccc(NC(=O)CN2CCC3(O)CCCCC3C2c2ccc3c(c2)OCO3)c(C)c1 (stereo not given)	inactive
CC(=O)OCc1cc(=O)n(C)c(=O)n1C	inactive
CCn1c(SCC(=O)Nc2nccs2)nnc1-c1ccncc1	inactive
Cc1cc(C(=O)COC(=O)CCCN2C(=O)c3ccccc3C2=O)c(C)n1C	inactive
O=C(Nc1ccon1)c1cccc(Cl)c1	inactive
Cc1ccc(-c2nc(COC(=O)c3c(C)noc3C)cs2)cc1	inactive
CCCn1c(=O)c2[nH]c(-c3ccc(OCC(=O)NCCN)cc3)nc2n(CCC)c1=O	inactive
CCOc1ccc(CNC(=O)C2CC(=O)N(C3CCCC3)C2)cc1OC (stereo not given)	inactive
CCN1C(=O)/C(=C\N2CCN(c3ccccc3)CC2)SC1=S	inactive
CCNc1nc(NCC)nc(N(C)n2cnnc2)n1	inactive
CCOC(=O)C1CCN(C(=O)CSc2cc(=O)n(C)c3ccccc23)CC1	inactive
O=C(COC(=O)CCC(=O)c1cccs1)NCc1ccco1	inactive
Cc1cn(C2C=CC(CO)O2)c(=O)[nH]c1=O (stereo not given)	inactive
Cn1c(NC(=O)c2ccco2)c(-c2ccccc2Cl)c(=O)c2ccccc21	inactive
CCOC(=O)c1c(C)n(C)c2ccc(OC)c(NC(=O)CN3CCC4(CC3)OCCO4)c12	inactive
Cc1cc(C)n(-c2nc(SCC(=O)N3CCCC3)c3c4c(sc3n2)CCCC4)n1	inactive
CN(C(=O)C1CCOC1)c1nnc(-c2cccnc2)s1 (stereo not given)	inactive
CC1CCCCN1CC(=O)NCc1ccc2c(c1)OCO2 (stereo not given)	50 nM (active)
CCCCn1c(SCC(=O)NCCc2ccc(OC)c(OC)c2)nc2c1c(=O)n(C)c(=O)n2C	inactive
O=C(OCC(=O)N1CCN(C(=O)c2ccco2)CC1)c1ccccc1Cc1ccccc1	inactive
CSCCC(Nc1nc2ccccc2s1)C(=O)O (stereo not given)	inactive
O=C(NCCc1ccc2c(c1)OCCO2)c1cc2ccccc2o1	inactive
CCOC(=O)N1CCN(C(=O)c2cn(C)c3ccc(S(=O)(=O)N4CCCC4)cc3c2=O)CC1	inactive
COc1cc(NS(=O)(=O)c2ccc(NC(C)=O)cc2)cc(OC)c1	inactive

Structure (SMILES)	max dye-equivalent concentration
CCCC[C@H]1C(=O)N(c2ccccc2)N(c2ccc(O)cc2)C1=O	inactive
Cc1noc(C)c1-c1cc(NCc2cccnc2)ncn1	inactive
COc1ccc(C2CC(c3ccc(C)cc3)Nc3nc(N)nn32)cc1 (stereo not given)	2800 nM (active)
Cc1ccccc1NC(=O)c1ccccc1	inactive
Cc1cc(C)cc(N(C(C)C(=O)Nc2c(C)n(C)n(-c3ccccc3)c2=O)S(C)(=O)=O)c1 (stereo not given)	inactive
COc1ccc(Cl)cc1NC(=O)C1CC(=O)N(c2ccc(F)cc2)C1 (stereo not given)	inactive
COc1ccc(-n2c(=O)c(-c3cn(C)c4ccccc34)nc3cnc(OC)nc32)cc1	inactive
CCOc1ccc(CN(Cc2ccco2)C(c2cccs2)c2nnnn2C(C)(C)C)cc1 (stereo not given)	inactive
c1ccc(-c2cc(-c3nnc4sc(-c5ccccn5)nn34)[nH]n2)cc1	inactive
Cc1nc2ccccc2c(=O)n1CCCn1ccnc1	inactive
Cc1ccc(S(=O)(=O)NCC(=O)OCC(=O)N2CCc3ccccc32)cc1	inactive
C[C@@H]1C[C@H]2[C@@H]3C[C@H](F)C4=CC(=O)C=C[C@@]4(C)[C@]3(F)[C@H](O)C[C@]2(C)[C@@]1(O)C(=O)CO	inactive
Cn1c(=O)[nH]c(=O)c2c1nc(NCCCn1ccnc1)n2Cc1cccc(Br)c1	inactive
Cc1ccc(C(=O)CS(C)(=O)=O)cc1	19 nM (active)
COc1cc(OC)cc(-c2nc3nc(C)c(CCC(=O)NCc4ccco4)c(C)n3n2)c1	inactive
CC1(C)CC(=O)NC=C(c2ccccc2)C1	inactive
CC(N)=NCc1cccc(CN)c1	inactive
O=c1c2ccccc2nnn1CSc1nc2sc3c(c2c(=O)n1CC1CCCO1)CCC3 (stereo not given)	inactive
COc1ccc(N(CC(=O)NC(C)(C)C)C(=O)c2ccco2)cc1	inactive
CN(C(=O)c1ccno1)c1nnc(-c2cccnc2)s1	inactive
CCc1ccc2oc(-c3ccc(N)cc3)nc2c1	140 nM (active)
CCON=C1C(C)(C)C(C)(C)C(C)(C)C1(C)C	inactive
COc1ccc(CCNC(=O)CSc2nc(C)nc3c2oc2ccccc23)cc1OC	inactive
N#CC(C(=O)c1ccc(S(=O)(=O)N2CCCCCC2)cc1)c1nc2ccccc2[nH]1 (stereo not given)	52 nM (active)
